# According to PubChem BioAssay (EPA / NIEHS):
# Several values for one entry are separate records, joined by “and”; a condition that tells them apart may be missing. Equal entries are not always repeated. Inconclusive results are not listed. A structure can be active in one record and inactive in another. Activity calls are given as the source filed them. How the source made its calls, unless noted: active means hit-call score of the fitted dose curve at least 0.9, where 1 is the maximum; inconclusive means response in the unintended direction; inactive means score below 0.9.
# Tests used:
# [1] = target: chicken Estrogen Receptor (ERa), ESR1 (gene 396099) (UniProt P06212); experiment: ATG_chERa_XSP2: Attagene TRANS-FACTORIAL Multi-Species (XSP2) HepG2 Assay for chicken Estrogen Receptor (ERa) (AID 2283817);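 further: actives raise reporter signal above DMSO so AC50 reflects ER activation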
# Method in brief: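 Transient MRTU transfection of HepG2 → 24 h chemical dosing → TriZol RNA, oligo(dT) RT → PCR, 6-FAM primer extension, HpaI digest → CE quantitation of chicken ERa-Gal4-driven reporter mRNA. Positive direction vs DMSO.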
# [2] = tested on: zebrafish Estrogen Receptor (ER2a), gene 317734; experiment: ATG_zfER2a_XSP2: Attagene TRANS-FACTORIAL Multi-Species (XSP2) HepG2 Assay for zebrafish Estrogen Receptor (ER2a) (AID 2283818);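 further: hits raise reporter mRNA so AC50 reflects activation of zebrafish ER2a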
# Method in brief: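 HepG2 cells transiently transfected with GAL4-UAS reporter units and chimeric zebrafish ER2a-Gal4, exposed 24 h; medium contains 3 nM 6-alpha-fluorotestosterone and 1.5 nM norgestrel. Reporter mRNA quantified by RT-PCR, HpaI digestion, capillary electrophoresis; gain versus DMSO.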
# [3] = tested on: chicken Androgen Receptor (AR), gene 422165; experiment: ATG_chAR_XSP2: Attagene TRANS-FACTORIAL Multi-Species (XSP2) HepG2 Assay for chicken Androgen Receptor (AR) (AID 2283819);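 further: hits raise reporter mRNA above DMSO so potency is for activation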
# Method in brief: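 HepG2 cells transiently transfected with chicken AR–GAL4 chimeric reporter constructs, stimulated with 3 nM 6-alpha-fluorotestosterone plus 1.5 nM norgestrel, dosed 24 h. Reporter mRNA quantified by RT-PCR and capillary electrophoresis; gain of signal fitted versus DMSO.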
# [4] = tested on: frog Estrogen Receptor (ER), gene 398734; experiment: ATG_frER1_XSP2: Attagene TRANS-FACTORIAL Multi-Species (XSP2) HepG2 Assay for frog Estrogen Receptor (ER) (AID 2283821);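 further: hits raise reporter mRNA above DMSO baseline so potency means agonist or activator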
# Method in brief: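 Steps: transfect HepG2 with multiple reporter transcription units; treat with chemical for 24 h; isolate RNA, reverse-transcribe, PCR-amplify, label with 6-FAM, digest with HpaI; resolve fragments by capillary electrophoresis. Signal is scored against DMSO.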
# [5] = tested on: zebrafish Estrogen Receptor (ER2b), gene 317733; experiment: ATG_zfER2b_XSP2: Attagene TRANS-FACTORIAL Multi-Species (XSP2) HepG2 Assay for zebrafish Estrogen Receptor (ER2b) (AID 2283823);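 further: fitted upward as reporter gain over DMSO so potency reflects activation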
# Method in brief: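 HepG2 human liver cells transiently transfected with multiplexed GAL4-UAS reporter units expressing chimeric NR-Gal4 proteins; compounds dosed for 24 h. Reporter mRNA quantified by RT-PCR, 6-FAM labelling and capillary electrophoresis; gain-of-signal fitted against DMSO baseline.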
# [6] = target: Estrogen receptor (Homo sapiens) (UniProt P03372); experiment: ATG_hERa_XSP2: Attagene TRANS-FACTORIAL Multi-Species (XSP2) HepG2 Assay for human Estrogen Receptor (ERa) (AID 2283827)
# Method in brief: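 HepG2 cells transiently transfected with multiplexed GAL4-UAS reporters driven by chimeric receptor-Gal4 proteins, dosed 24 h with 3 nM 6-alpha-fluorotestosterone and 1.5 nM norgestrel present. Reporter mRNA by RT-PCR and capillary electrophoresis; gain-of-signal fit versus DMSO.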
# [7] = target: Peroxisome proliferator-activated receptor gamma (Homo sapiens) (UniProt P37231); experiment: ATG_hPPARg_XSP2: Attagene TRANS-FACTORIAL Multi-Species (XSP2) HepG2 Assay for human Peroxisome Proliferator-activated Receptor gamma (PPARg) (AID 2283829);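 further: actives raise reporter mRNA above DMSO so AC50 reflects PPARg activation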
# Method in brief: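 Reporter transcripts were measured by RT-PCR, fluorescent labeling, HpaI digestion and capillary electrophoresis, relative to DMSO, 24 h post-dosing. Transiently transfected HepG2 expressed NR-Gal4 chimeras regulating GAL4-UAS reporters; medium contained 3 nM 6-alpha-fluorotestosterone plus 1.5 nM norgestrel.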
# [8] = target: mouse Peroxisome Proliferator-activated Receptor gamma (PPARg), Pparg (gene 19016) (UniProt P37238); experiment: ATG_mPPARg_XSP2: Attagene TRANS-FACTORIAL Multi-Species (XSP2) HepG2 Assay for mouse Peroxisome Proliferator-activated Receptor gamma (PPARg) (AID 2283830);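 further: hits are gains in reporter mRNA above DMSO so AC50 marks activation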
# Method in brief: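 HepG2 cells transiently transfected with GAL4-UAS reporter units for chimeric NR-Gal4 proteins including mouse PPARg, exposed 24 h; medium contained 3 nM 6-alpha-fluorotestosterone and 1.5 nM norgestrel. Reporter mRNA quantified by RT-PCR, HpaI digestion and capillary electrophoresis, vs DMSO.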
# [9] = target: Nuclear receptor subfamily 1 group I member 2 (Mus musculus) (UniProt O54915); experiment: ATG_mPXR_XSP2: Attagene TRANS-FACTORIAL Multi-Species (XSP1) HepG2 Assay for mouse Pregnane X Receptor (PXR) (AID 2283831)
# Method in brief: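 Reporter transcripts measured after 24 h dosing by RT-PCR with 6-FAM labelling, HpaI digestion and capillary electrophoresis. Transiently transfected HepG2 with NR-Gal4 chimeras; increase over DMSO baseline scored.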
# [10] = target: zebrafish Thyroid Hormone Receptor alpha (TRa), thraa (gene 30670) (UniProt Q98867); experiment: ATG_zfTRa_XSP2: Attagene TRANS-FACTORIAL Multi-Species (XSP1) HepG2 Assay for zebrafish Thyroid Hormone Receptor alpha (TRa) (AID 2283832);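 further: actives raise zebrafish TRa-Gal4 reporter transcript above DMSO baseline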
# Method in brief: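 HepG2 transiently transfected with GAL4-UAS reporter units and chimeric zebrafish TRa-Gal4; reporter mRNA quantified after 24 h dosing by RT-PCR, HpaI digestion and capillary electrophoresis fluorescence. Gain of signal vs DMSO; XSP2 medium contains 3 nM 6-alpha-fluorotestosterone, 1.5 nM norgestrel.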
# [11] = tested on: turtle Thyroid Hormone Receptor, alpha (TRa), gene 101949057; experiment: ATG_trTRa_XSP2: Attagene TRANS-FACTORIAL Multi-Species (XSP1) HepG2 Assay for turtle Thyroid Hormone Receptor, alpha (TRa) (AID 2283834);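 further: hits raise reporter mRNA over the DMSO baseline so AC50 marks activators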
# Method in brief: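 Turtle TRa-Gal4 chimera activity in transfected human HepG2 cells: reporter transcripts quantified by RT-PCR, 6-FAM labelling and capillary electrophoresis 24 h post-dosing; positive direction versus DMSO, medium containing 3 nM 6-alpha-fluorotestosterone and 1.5 nM norgestrel.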
# [12] = ATG_M_61_XSP2: Attagene TRANS-FACTORIAL Multi-Species (XSP2) HepG2 Assay for M61 Transcription Factor (Internal Marker) (AID 2283835; active means hit-call score of the fitted dose curve at least 0.9, where 1 is the maximum; inactive means score below 0.9;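 further: active means a rise in signal above the DMSO baseline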)
# Method in brief: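 First, HepG2 cells are transfected with reporter units under GAL4-UAS control. Next, chemicals are applied for 24 h. Then total RNA is reverse-transcribed, amplified, fluorescently labelled and sized by capillary electrophoresis, with gain of signal scored against DMSO.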
# [13] = target: zebrafish Thyroid Hormone Receptor beta (TRb), thrb (gene 30607) (UniProt Q9PVE4); experiment: ATG_zfTRb_XSP2: Attagene TRANS-FACTORIAL Multi-Species (XSP1) HepG2 Assay for zebrafish Thyroid Hormone Receptor beta (TRb) (AID 2283836)
# Method in brief: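 HepG2 cells transiently transfected with chimeric zebrafish TRb-GAL4 reporter units, dosed 24 h with 3 nM 6-alpha-fluorotestosterone and 1.5 nM norgestrel present. Reporter mRNA quantified by RT-PCR and capillary electrophoresis; gain fitted against DMSO.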
# [14] = ATG_XTT_Cytotoxicity_XSP2: Cytotoxicity Assessment in the Attagene TRANS-FACTORIAL Multi-Species (XSP2) HepG2 Assay (AID 2283837)
# Method in brief: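 HepG2 cells, transiently transfected with multiple reporter constructs, exposed to chemical for 24 h. Cell number assessed with XTT fluorescence read-out; loss of signal fitted relative to DMSO.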
# [15] = target: human Thyroid hormone Receptor alpha (TRa), THRA (gene 7067) (UniProt P10827); experiment: ATG_hTRa_XSP2: Attagene TRANS-FACTORIAL Multi-Species (XSP2) HepG2 Assay for human Thyroid hormone Receptor alpha (TRa) (AID 2283838)
# Method in brief: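 HepG2 cells were transiently transfected with GAL4-UAS reporter units for chimeric human TRa-Gal4 and dosed for 24 hours, with 3 nM 6-alpha-fluorotestosterone and 1.5 nM norgestrel present. Reporter mRNA was quantified by RT-PCR, FAM labelling and capillary electrophoresis, with gain of signal fitted versus DMSO.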
# [16] = tested on: frog Estrogen Receptor (ER2), gene 100174814; experiment: ATG_frER2_XSP2: Attagene TRANS-FACTORIAL Multi-Species (XSP2) HepG2 Assay for frog Estrogen Receptor (ER2) (AID 2283828)
# Method in brief: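 Multiplexed transactivation in HepG2: frog estrogen receptor fused to Gal4 drives a UAS reporter. Signal is reporter mRNA after 24 h treatment.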
# [17] = tested on: zebrafish Peroxisome Proliferator-activated Receptor gamma (PPARg), gene 557037; experiment: ATG_zfPPARg_XSP2: Attagene TRANS-FACTORIAL Multi-Species (XSP2) HepG2 Assay for zebrafish Peroxisome Proliferator-activated Receptor gamma (PPARg) (AID 2283833);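 further: actives increase reporter signal over DMSO so AC50 reflects activation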
# Method in brief: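 After 24 h chemical exposure, RNA from transiently transfected HepG2 (chimeric NR-Gal4 TRANS reporters) was reverse-transcribed, PCR-amplified, 6-FAM-labelled, HpaI-cut and sized by capillary electrophoresis. Induction was scored in the positive direction relative to DMSO.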
# [18] = tested on: frog Androgen Receptor (AR), gene 399456; experiment: ATG_frAR_XSP2: Attagene TRANS-FACTORIAL Multi-Species (XSP2) HepG2 Assay for frog Androgen Receptor (AR) (AID 2283824);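 further: actives raise reporter signal above DMSO so AC50 reflects agonist-like induction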
# Method in brief: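 HepG2 cells transiently transfected with GAL4-UAS reporter units and frog (Xenopus laevis) AR-Gal4 chimera; reporter mRNA measured 24 h after dosing by RT-PCR and capillary electrophoresis. Gain of signal fitted relative to DMSO baseline.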
# [19] = tested on: zebrafish Androgen Receptor (AR), gene 100005148; experiment: ATG_zfAR_XSP2: Attagene TRANS-FACTORIAL Multi-Species (XSP2) HepG2 Assay for zebrafish Androgen Receptor (AR) (AID 2283825);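 further: hits raise reporter mRNA above DMSO so AC50 reflects agonist-type gain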
# Method in brief: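 Zebrafish AR–GAL4 chimera transiently expressed with GAL4-UAS reporter in HepG2 cells, co-stimulated with 3 nM 6-alpha-fluorotestosterone and 1.5 nM norgestrel; 24 h dosing, reporter mRNA read by RT-PCR/capillary electrophoresis versus DMSO.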
# [20] = ATG_M_19_XSP2: Attagene TRANS-FACTORIAL Multi-Species (XSP2) HepG2 Assay for M32 Transcription Factor (Internal Marker) (AID 2283822)
# Method in brief: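 Internal background marker in a multi-species nuclear receptor TRANS panel: transfected HepG2 cells exposed 24 h, with 3 nM 6-alpha-fluorotestosterone and 1.5 nM norgestrel present. Readout is RT-PCR of reporter transcripts resolved by capillary electrophoresis, gain-of-signal versus DMSO.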
# Sequence of zebrafish Thyroid Hormone Receptor alpha (TRa), thraa (gene 30670) (Q98867 whole entry, looked up, the tested form may be a part): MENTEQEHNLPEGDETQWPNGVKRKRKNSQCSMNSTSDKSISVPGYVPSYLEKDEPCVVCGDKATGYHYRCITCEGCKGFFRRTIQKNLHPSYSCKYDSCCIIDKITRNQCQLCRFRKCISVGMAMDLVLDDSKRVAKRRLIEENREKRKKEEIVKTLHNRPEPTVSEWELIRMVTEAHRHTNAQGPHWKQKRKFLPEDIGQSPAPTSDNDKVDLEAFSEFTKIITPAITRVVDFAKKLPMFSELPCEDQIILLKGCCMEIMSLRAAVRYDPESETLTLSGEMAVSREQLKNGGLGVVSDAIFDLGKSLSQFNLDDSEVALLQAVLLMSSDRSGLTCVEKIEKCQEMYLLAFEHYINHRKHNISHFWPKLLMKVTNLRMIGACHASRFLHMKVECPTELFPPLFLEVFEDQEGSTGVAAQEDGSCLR
# Sequence of Estrogen receptor (Homo sapiens) (P03372 whole entry, looked up, the tested form may be a part): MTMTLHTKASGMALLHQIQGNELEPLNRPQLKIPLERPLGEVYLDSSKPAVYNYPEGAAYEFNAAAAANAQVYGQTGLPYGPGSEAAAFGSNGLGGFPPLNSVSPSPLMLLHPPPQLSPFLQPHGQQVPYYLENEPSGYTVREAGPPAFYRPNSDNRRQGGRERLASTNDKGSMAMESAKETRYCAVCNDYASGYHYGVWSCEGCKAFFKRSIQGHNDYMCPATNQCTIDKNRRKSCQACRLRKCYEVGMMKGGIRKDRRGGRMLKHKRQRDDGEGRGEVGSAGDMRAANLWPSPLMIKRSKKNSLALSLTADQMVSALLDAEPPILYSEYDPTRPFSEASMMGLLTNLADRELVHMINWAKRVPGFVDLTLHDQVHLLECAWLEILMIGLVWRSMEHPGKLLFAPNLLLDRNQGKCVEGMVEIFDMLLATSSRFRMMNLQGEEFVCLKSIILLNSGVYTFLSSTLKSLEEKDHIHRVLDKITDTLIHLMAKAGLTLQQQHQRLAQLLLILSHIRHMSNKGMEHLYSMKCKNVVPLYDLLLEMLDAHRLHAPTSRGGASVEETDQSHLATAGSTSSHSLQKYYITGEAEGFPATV
# Sequence of Nuclear receptor subfamily 1 group I member 2 (Mus musculus) (O54915 whole entry, looked up, the tested form may be a part): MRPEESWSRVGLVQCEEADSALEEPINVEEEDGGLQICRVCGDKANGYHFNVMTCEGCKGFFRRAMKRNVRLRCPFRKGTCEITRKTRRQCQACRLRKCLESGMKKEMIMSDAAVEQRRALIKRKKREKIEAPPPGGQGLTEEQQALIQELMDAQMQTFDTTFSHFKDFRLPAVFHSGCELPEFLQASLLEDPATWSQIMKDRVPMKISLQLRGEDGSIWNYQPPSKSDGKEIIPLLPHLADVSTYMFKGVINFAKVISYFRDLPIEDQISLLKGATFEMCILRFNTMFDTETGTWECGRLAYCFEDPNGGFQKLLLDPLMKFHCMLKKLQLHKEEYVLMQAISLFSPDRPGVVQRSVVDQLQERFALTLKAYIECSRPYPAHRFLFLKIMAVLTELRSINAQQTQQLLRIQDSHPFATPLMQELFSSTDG
# Sequence of Peroxisome proliferator-activated receptor gamma (Homo sapiens) (P37231 whole entry, looked up, the tested form may be a part): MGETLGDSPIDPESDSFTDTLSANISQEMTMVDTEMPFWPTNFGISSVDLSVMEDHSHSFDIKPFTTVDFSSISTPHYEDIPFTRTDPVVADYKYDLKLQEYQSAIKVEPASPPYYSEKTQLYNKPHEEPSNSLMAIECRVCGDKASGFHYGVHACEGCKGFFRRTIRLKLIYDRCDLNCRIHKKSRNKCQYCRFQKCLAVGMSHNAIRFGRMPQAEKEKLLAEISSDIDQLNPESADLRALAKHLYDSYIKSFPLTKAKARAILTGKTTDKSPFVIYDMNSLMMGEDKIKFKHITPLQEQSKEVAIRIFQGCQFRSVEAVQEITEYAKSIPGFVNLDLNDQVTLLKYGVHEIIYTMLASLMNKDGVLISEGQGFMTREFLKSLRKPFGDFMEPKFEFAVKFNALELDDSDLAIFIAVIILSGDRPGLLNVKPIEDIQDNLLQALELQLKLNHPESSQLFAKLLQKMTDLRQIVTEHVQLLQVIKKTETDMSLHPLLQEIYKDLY
# Sequence of zebrafish Thyroid Hormone Receptor beta (TRb), thrb (gene 30607) (Q9PVE4 whole entry, looked up, the tested form may be a part): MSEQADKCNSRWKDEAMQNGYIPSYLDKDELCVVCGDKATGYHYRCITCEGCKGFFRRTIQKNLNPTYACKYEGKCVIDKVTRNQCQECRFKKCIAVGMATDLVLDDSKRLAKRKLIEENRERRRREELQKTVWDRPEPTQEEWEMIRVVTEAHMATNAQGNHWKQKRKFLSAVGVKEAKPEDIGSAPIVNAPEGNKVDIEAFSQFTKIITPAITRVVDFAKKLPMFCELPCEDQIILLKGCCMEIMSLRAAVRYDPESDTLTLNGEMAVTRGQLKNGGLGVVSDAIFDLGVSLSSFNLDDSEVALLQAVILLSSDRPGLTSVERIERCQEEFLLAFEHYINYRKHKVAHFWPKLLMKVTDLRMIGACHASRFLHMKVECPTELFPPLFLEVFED
# Sequence of human Thyroid hormone Receptor alpha (TRa), THRA (gene 7067) (P10827 whole entry, looked up, the tested form may be a part): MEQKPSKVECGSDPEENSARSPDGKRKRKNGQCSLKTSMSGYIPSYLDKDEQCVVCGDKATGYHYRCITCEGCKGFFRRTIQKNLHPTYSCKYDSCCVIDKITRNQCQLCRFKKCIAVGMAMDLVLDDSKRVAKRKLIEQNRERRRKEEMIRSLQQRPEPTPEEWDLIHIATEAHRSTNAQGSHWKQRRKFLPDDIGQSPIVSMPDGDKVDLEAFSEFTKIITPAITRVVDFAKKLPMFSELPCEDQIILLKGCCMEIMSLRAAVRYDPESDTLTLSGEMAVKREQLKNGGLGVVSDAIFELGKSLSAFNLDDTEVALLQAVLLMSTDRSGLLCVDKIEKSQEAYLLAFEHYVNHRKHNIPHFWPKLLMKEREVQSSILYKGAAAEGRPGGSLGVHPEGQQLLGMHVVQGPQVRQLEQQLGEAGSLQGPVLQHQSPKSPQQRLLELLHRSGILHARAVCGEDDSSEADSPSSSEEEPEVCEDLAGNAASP
# Sequence of mouse Peroxisome Proliferator-activated Receptor gamma (PPARg), Pparg (gene 19016) (P37238 whole entry, looked up, the tested form may be a part): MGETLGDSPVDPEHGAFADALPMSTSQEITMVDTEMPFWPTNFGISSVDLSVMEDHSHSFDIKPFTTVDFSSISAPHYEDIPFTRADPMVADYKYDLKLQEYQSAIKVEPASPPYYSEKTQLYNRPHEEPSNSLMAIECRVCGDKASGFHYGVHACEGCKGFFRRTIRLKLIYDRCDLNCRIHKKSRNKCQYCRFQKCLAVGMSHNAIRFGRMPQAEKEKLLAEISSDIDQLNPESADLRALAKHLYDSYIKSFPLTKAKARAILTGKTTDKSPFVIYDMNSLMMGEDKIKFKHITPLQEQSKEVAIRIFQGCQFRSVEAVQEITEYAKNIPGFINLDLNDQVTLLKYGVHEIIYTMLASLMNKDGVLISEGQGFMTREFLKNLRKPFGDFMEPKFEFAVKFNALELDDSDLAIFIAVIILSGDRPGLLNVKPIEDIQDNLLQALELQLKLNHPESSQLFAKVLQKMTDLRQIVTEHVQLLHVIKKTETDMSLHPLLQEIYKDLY
# Sequence of chicken Estrogen Receptor (ERa), ESR1 (gene 396099) (P06212 whole entry, looked up, the tested form may be a part): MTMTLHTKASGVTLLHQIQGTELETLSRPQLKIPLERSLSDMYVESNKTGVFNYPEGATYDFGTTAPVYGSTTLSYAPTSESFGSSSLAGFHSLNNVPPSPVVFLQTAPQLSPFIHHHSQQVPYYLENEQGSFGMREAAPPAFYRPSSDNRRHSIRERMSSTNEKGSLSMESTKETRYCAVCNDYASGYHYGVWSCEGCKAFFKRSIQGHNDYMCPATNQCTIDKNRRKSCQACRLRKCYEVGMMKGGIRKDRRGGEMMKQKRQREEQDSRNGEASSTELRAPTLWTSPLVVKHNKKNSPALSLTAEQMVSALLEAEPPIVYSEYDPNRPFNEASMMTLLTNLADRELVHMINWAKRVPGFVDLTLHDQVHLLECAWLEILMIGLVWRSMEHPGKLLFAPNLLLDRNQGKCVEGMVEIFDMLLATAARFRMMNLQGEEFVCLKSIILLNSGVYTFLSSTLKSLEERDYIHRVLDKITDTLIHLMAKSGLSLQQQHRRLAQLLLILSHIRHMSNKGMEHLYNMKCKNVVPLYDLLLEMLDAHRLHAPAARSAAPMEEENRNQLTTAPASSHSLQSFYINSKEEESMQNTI
smiles,measurement,setting,value
CC(C)(C)c1ccc(S)cc1,outcome,[1],inactive
same,AC50,[2],100 µM (active)
same,outcome,[3],inactive
same,outcome,[4],inactive
same,AC50,[5],179 µM (active)
same,outcome,[6],inactive
same,AC50,[7],3.68 µM (active)
same,outcome,[7],inactive
same,outcome,[8],inactive
same,outcome,[9],inactive
same,outcome,[10],inactive
same,outcome,[11],inactive
same,outcome,[12],inactive
same,outcome,[13],inactive
same,outcome,[14],inactive
same,outcome,[15],inactive
C#C[C@]1(O)CC[C@H]2[C@@H]3CCc4cc(O)ccc4[C@H]3CC[C@@]21C,AC50,[2],4.88e-05 µM (active)
same,AC50,[5],0.000204 µM (active)
same,AC50,[16],1.35 nM (active)
same,outcome,[7],inactive
same,outcome,[10],inactive
same,outcome,[11],inactive
same,outcome,[12],inactive
same,outcome,[13],inactive
CCCCCC(=O)O[C@]1(C(C)=O)CC[C@H]2[C@@H]3CCC4=CC(=O)CC[C@]4(C)[C@H]3CC[C@@]21C,AC50,[2],172 µM (active)
same,outcome,[4],inactive
same,AC50,[5],7.02 µM (active)
same,outcome,[16],inactive
same,AC50,[7],2.88 µM (active) and 2.34 µM (active)
same,AC50,[8],7.63 µM (active) and 3.17 µM (active)
same,outcome,[9],inactive
same,outcome,[10],inactive
same,AC50,[17],132 µM (active)
same,outcome,[12],inactive
same,outcome,[13],inactive
same,outcome,[14],inactive
CCCCCCCCOC(=O)c1ccc(O)cc1,AC50,[1],18 µM (active) and 788 nM (active)
same,AC50,[2],11 µM (active) and 3.51 µM (active)
same,AC50,[3],33.4 µM (active)
same,outcome,[3],inactive
same,AC50,[4],20.9 µM (active) and 2.94 µM (active)
same,AC50,[5],14.9 µM (active) and 2.94 µM (active)
same,AC50,[18],33.4 µM (active)
same,outcome,[19],inactive
same,AC50,[6],21.2 µM (active) and 3.19 µM (active)
same,AC50,[16],9.18 µM (active) and 803 nM (active)
same,outcome,[9],inactive
same,outcome,[10],inactive
same,outcome,[17],inactive
same,outcome,[11],inactive
same,outcome,[12],inactive
same,outcome,[13],inactive
same,AC50,[14],41.3 µM (active)
same,outcome,[15],inactive
O=c1cc(-c2ccc(O)cc2)oc2cc(O)cc(O)c12,AC50,[1],1.67 µM (active) and 768 nM (active)
same,AC50,[2],1.1 µM (active) and 677 nM (active)
same,AC50,[4],767 nM (active)
same,outcome,[4],inactive
same,AC50,[5],1.69 µM (active) and 1.07 µM (active)
same,AC50,[16],3.85 µM (active) and 215 nM (active)
same,AC50,[7],27.8 µM (active) and 12.8 µM (active)
same,AC50,[8],27.5 µM (active) and 16.2 µM (active)
same,AC50,[9],26.9 µM (active)
same,outcome,[10],inactive
same,outcome,[17],inactive
same,AC50,[11],26.7 µM (active)
same,outcome,[11],inactive
same,outcome,[13],inactive
same,outcome,[14],inactive
same,AC50,[15],6.26 µM (active)
same,outcome,[15],inactive
CC/C(=C(\c1ccccc1)c1ccc(OCCN(C)C)cc1)c1ccccc1,outcome,[2],inactive
same,outcome,[4],inactive
same,outcome,[20],inactive
same,outcome,[9],inactive
same,outcome,[10],inactive
same,outcome,[17],inactive
same,outcome,[12],inactive
same,outcome,[13],inactive
